Shown is part of a subset that was picked to be rich in hits.
mcGAS RapidFire: inhibitors of Mus musculus cyclic GMP-AMP synthase, initial high-throughput assay, cell-free, RapidFire MS; Q8C6L5; recombinant mouse cGAS, cGAMP by RapidFire MS; inhibition, % at 12.5 µM; 0.18% of 130,000 active;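 active = inhibition of cGAS enzyme activity at or above 60%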;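 note: enzyme stimulated by 45 bp dsDNA with ATP and GTP substrates; cGAMP share of summed cGAMP plus half ATP and half GTP signals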
Target sequence (Q8C6L5 whole entry, looked up): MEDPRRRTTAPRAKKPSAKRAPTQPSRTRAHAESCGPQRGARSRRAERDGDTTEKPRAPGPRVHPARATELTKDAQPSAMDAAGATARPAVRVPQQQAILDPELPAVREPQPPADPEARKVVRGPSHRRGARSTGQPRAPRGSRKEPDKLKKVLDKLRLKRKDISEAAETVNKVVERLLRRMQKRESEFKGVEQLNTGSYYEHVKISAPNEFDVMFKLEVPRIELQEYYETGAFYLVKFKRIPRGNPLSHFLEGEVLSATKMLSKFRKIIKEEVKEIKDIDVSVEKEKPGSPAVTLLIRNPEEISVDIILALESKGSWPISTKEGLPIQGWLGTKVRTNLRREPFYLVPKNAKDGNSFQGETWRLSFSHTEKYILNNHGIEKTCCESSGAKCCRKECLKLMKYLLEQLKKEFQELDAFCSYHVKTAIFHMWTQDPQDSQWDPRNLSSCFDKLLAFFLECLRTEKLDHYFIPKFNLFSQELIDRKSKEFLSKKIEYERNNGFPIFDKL
* hit, by the source's call; ! = not active in a repeat.

SMILES	mcGAS RapidFire
CC1C(c2cccs2)=[N+]([O-])C(C)(c2ccc(Br)cc2)N1O (configuration not stated)	-19
CN(CCOc1ccccc1)C(=O)c1cc2ccccc2oc1=O	-7
Cc1cc(C(=O)NNC(=O)C=Cc2ccco2)c(C)o1	67*
N#Cc1ccc(S(=O)(=O)N2CSCC2C(=O)NCC(F)(F)F)cc1 (configuration not stated)	0
O=C1C=C(O)c2ccccc2C1=O	12
CS(=O)(=O)c1ccc(N2CCCC2C2CCCc3ccccc32)c(S(C)(=O)=O)c1 (configuration not stated)	-9
O=c1cc(-c2ccccc2)n2c(=S)[nH]nc2[nH]1	68*
O=C(CN1C(=O)CCC1=O)Nc1nnc(-c2cc(Cl)ccc2Cl)o1	3
CCOC(=O)Cn1c(=O)c2c(nc3n(CC4CCCO4)c(C)c(C)n23)n(C)c1=O (configuration not stated)	-3
Cc1ccccc1OCC1=NN2C(=N)/C(=C/C=C/c3ccccc3)C(=O)N=C2S1	-4
O=c1/c(=C/c2cccc([N+](=O)[O-])c2)sc2nc3cc(Br)cnc3n12	28
Cc1cc2c(=O)[nH]c(CSCC(=O)Nc3nnc(C4CCCO4)s3)nc2s1 (configuration not stated)	-1
CC(C)(C)OC(=O)Nc1ccncc1C(=O)c1ccccc1	-21
O=C1Nc2ccc(Br)cc2C1=c1sc2nc3ccccc3n2c1=O	4
O=C1C(=Cc2ccc(-c3ccccc3)cc2)CS(=O)(=O)c2ccc(F)cc21	-1
O=C1/C(=C/c2cccnc2)COc2c(F)cccc21	73*
Cc1cccc(CN2CCN(C(=O)c3n[nH]c(=O)c4ccccc34)CC2)c1	-7
O=C(O)C=Cc1ccc([N+](=O)[O-])o1	2
O=S(=O)(NCc1ccccc1)Nc1cccc(-c2ccccn2)c1	7
CCc1cc(NC(=O)N(C)CCOCC2CC2)n(C)n1	-2
CC1CN(C(=O)CCNc2snc(Cl)c2C#N)CC(C)O1 (configuration not stated)	5
CCC(=O)C(C#N)c1nnc(-c2ccccc2)s1 (configuration not stated)	95*
CCOCCOC(=O)C1=C(C)N(C)C(=O)NC1c1cccc([N+](=O)[O-])c1 (configuration not stated)	-7
C=CCn1cc(CN2CCN(Cc3ccc4c(c3)OCO4)C(=O)C2)c(C)n1	-5
COc1ccc(-c2ccc(/C=C3\SC(=S)NC3=O)o2)c([N+](=O)[O-])c1	65*
SMILES	mcGAS RapidFire
CCN(C(=O)CN1CCN(c2ccc([N+](=O)[O-])c3cnccc23)CC1)c1ccccc1	10
COc1coc(C(=O)N2CCN(c3cccc(C(F)(F)F)c3)CC2)cc1=O	-7
O=C(c1cccs1)c1cccs1	-7
Cc1cc(CS(=O)(=O)c2nncn2C)on1	4
CC(C)c1nc(NC(=O)c2cn(Cc3cccs3)nn2)n[nH]1	-5
CCc1c(C)sc2ncnc(N3CC[C@@H](N4CCC(O)CC4)[C@H](O)C3)c12	10
Cc1cccnc1NC(=O)NC1(c2ccc(F)cc2)CCC1	78*
CCC1=NOC(Cn2cnc(-c3ccccc3)c2-c2ncnn2CC)C1 (configuration not stated)	-5
CC(C)Cc1cc(-c2nn3c(-c4cccnc4)nnc3s2)n[nH]1	-5
OC1CCN(c2nccn3ccnc23)CC1	3
NC(Cc1ccc(C(F)(F)F)cc1)c1csc(Nc2cnccn2)n1 (configuration not stated)	-8
COCCS(=O)(=O)N(Cc1ccco1)c1ccc(F)cc1F	-48
Nc1nc2[nH]cc(CCc3ccc(C(=O)N[C@H](CCC(=O)O)C(=O)O)cc3)c2c(=O)[nH]1	5
COc1cc(CNCc2cccnc2Oc2ccccc2C)ccc1F	-11
O=C(/C=C/c1ccc(F)c(Cl)c1)N1CCN(CC(=O)N2CCCC2)CC1	1
CCn1c(C)cc(O)c(C(c2cccs2)N2CCC(C)CC2)c1=O (configuration not stated)	-6
NC(=O)n1c(O)c(C(=O)c2cccs2)c2cc(Cl)ccc21	70*
Cc1cc(-n2cccn2)ccc1-c1nccn1CCc1scnc1C	-11
CCCc1cc(=O)[nH]c2n[nH]c(=S)n12	7
Cc1nnc(NC(=O)c2ccc(S(=O)(=O)Nc3cccc(C(F)(F)F)c3)o2)s1	76*
Cn1nnc2c(=O)n(CC(=O)NC(C)(C)C)cnc21	-2
Cc1nc(CN2CCCC2Cn2ccnc2C(C)C)nc2ccccc12 (configuration not stated)	0
S=c1[nH]nc(-c2ccccc2Cl)o1	-5
COc1ccc(OC)c(-c2cc(C(=O)N3CCC(Cn4cccn4)CC3)[nH]n2)c1	-5
O=C(O)c1cc(CCc2ccccc2)ccc1O	-2
SMILES	mcGAS RapidFire
O=C1C=CC2=C3c4cc(O)c(O)cc4CC3(O)COC2=C1O (configuration not stated)	97*
CC(C)(C)OC(=O)Nc1ccsc1Br	66*!
COc1cc(/C=N\Nc2ncnc3nc[nH]c23)cc(Br)c1O	3
COC(=O)C1=C(C)NC(C)=C(C(=O)OC)C1c1ccccc1[N+](=O)[O-]	73*!
Clc1ccc(C2CCSCC2)cc1	-3
N#Cc1c(C2CCOC2)cc(-c2ccc(O)cc2)nc1N (configuration not stated)	-14
CNC(=O)CCNS(=O)(=O)c1ccc(F)cc1	-7
N#Cc1ccc(Oc2ncccc2[N+](=O)[O-])c(Cl)c1	-7
COC(=O)Oc1cc2oc(=O)sc2cc1Br	2
COc1cccc2c1C(=O)c1c(O)c3c(c(O)c1C2=O)C[C@@](O)(C(=O)CO)C[C@@H]3O[C@H]1C[C@H](N)[C@@H](O)[C@H](C)O1	98*!
COC(=O)c1nc2n(n1)-c1ccccc1S(=O)(=O)N2	91*
C#Cc1cccc(NC(=O)CNC(=O)C2CCCCN2C(=O)c2ccco2)c1 (configuration not stated)	-12
COC(=O)C(=Cc1cc(C)n(CC(F)(F)F)c1C)C(C)=O	-12
O=C(O)c1sc(Br)c(I)c1I	78*
CC[n+]1c(-c2ccccc2)c2cc(N)ccc2c2ccc(N)cc21	97*!
O=C(CN1CCN(C(=O)CCc2ncc(-c3ccc(F)cc3F)o2)CC1)Nc1ccc(F)cc1	-7
O=C(NNc1ccccc1)C(O)C(O)C(=O)NNc1ccccc1 (configuration not stated)	6
CCOc1ccccc1-c1ccc2sc(N)nc2c1	-15
CC(CCNC(=O)c1cccnc1NC1CCCC1)c1ccccc1 (configuration not stated)	-9
O=C(Cn1c(CO)cnc1SCc1ccccc1Cl)NC1CCCC1	-7
Cc1ccc2c(=O)c(/C=N\NC(=O)CCC(=O)Nc3ccc(C(=O)O)cc3)coc2c1	19
O=C1/C(=C\c2cccnc2)CSc2ccc(Br)cc21	6
N#CC(=Cc1ccc(Br)cc1)c1nnc2n1CCCCC2	60*
COCCN1CCN(C(=O)CCc2nnc(CCc3ccc(OC)cc3)o2)CC1	-2
CN1C(CCl)Nc2cc(Cl)c(S(N)(=O)=O)cc2S1(=O)=O (configuration not stated)	-6
SMILES	mcGAS RapidFire
C/C(=N/Nc1nc(Cl)c(C#N)c(Cl)c1Cl)c1ccc(N)cc1	39
OC(C#Cc1ccccc1)c1ncc(-c2ccccc2)[nH]1 (configuration not stated)	35
Cc1ccc(SC(C)C(=O)N(C)C)cc1 (configuration not stated)	5
Clc1c(-c2nnco2)sc2ccccc12	-3
CCCCc1nc(CN2CCCN(Cc3nccn3C)CC2)no1	-28
CCCCC(=O)Nc1ccc(N2CCOCC2)cc1	-6
CCOc1cc(C2=NN(c3ccc(C)cc3)C(=O)CC2)ccc1O	8

Bioassay records (PubChem BioAssay)
